# Results published in PubChem BioAssay AID2315 (National Center for Advancing Translational Sciences (NCATS), 2010).
# Among all 290,000 compounds or so, about 27,000 (9.3%) were called active. The entries come from a sample that favours actives as a whole. Unmarked numbers belong to inactive results. No stated cut-off is given here; in the data, active means inhibition mostly above about 28% (no sharp cut-off); inactive means mostly below about 43%.
# Assay: A qHTS for Small Molecule Inhibitors of Shiga Toxin; further: 0% is about no effect
# Details: Vero cells, Shiga toxin protein synthesis inhibition reporter; at 38.7 µM, stronger effect = higher value
row,Structure (SMILES),inhibition
1,CCOc1ccccc1NC(=O)Cn1ncc2ccc([N+](=O)[O-])cc21,-3.64%
2,COc1ccc(NC(=O)CN2C(=O)CSC2=O)cc1,-1.96%
3,O=S(=O)(NC1CCCCC1N1CCN(c2ccccc2F)CC1)c1ccccc1 (stereo not given),-13.8%
4,CCN(CC)c1ccc2oc(=O)c(C)nc2c1,22% (active)
5,COc1ccc(-c2nnc3ccc(SCc4ccccc4)nn23)cc1,9.35%
6,O=c1ccc2cc(S(=O)(=O)Nc3ccccc3F)ccc2o1,-8.1%
7,CCOC(=O)c1c(-c2ccc(-c3ccccc3)cc2)csc1NC(=O)CCC(=O)O,-3.4%
8,CSCCC(Nc1nc2ccccc2s1)C(=O)O (stereo not given),-3.96%
9,Cc1cccc(N2CCN(Cc3nc(C4CC4)no3)CC2)n1,18.6%
10,CCC(=O)Nc1ccc(C(=O)NNC(=O)c2ccc(Cl)cc2)cc1,21.7%
11,O=c1oc2ccccc2c(CNc2ccccc2)c1[N+](=O)[O-],11.8%
12,O=C(Nc1ccc(CSc2ccccc2)cc1)c1ccc(CN2CCOCC2)cc1,7.03%
13,CCOC(=O)C1=C(c2ccccc2)NC(=O)NC1c1cc(OC)c(OC)cc1OC (stereo not given),-5.08%
14,Cc1ccccc1N1CCN(C2CCCN(C(=O)c3ocnc3C)C2)CC1 (stereo not given),-9.46%
15,O=C(Nc1cccnc1)c1cc([N+](=O)[O-])ccc1Cl,-2.48%
16,COc1ccc(C2c3[nH]c4ccccc4c3C[C@H]3C(=O)N(CC(C)C)CC(=O)N23)c(OC)c1 (stereo not given in full),-6.17%
17,O=C(Nc1ccccc1)C1CCN(C(=O)c2ccc(Br)cc2)CC1,6.29%
18,CCOc1ccc(C2NC(=S)NC3=C2CCc2ccccc23)cc1 (stereo not given),50.5% (active)
19,CCOC(=O)c1ccc(-c2ccc(C(=O)Nc3cccnc3)o2)cc1,73.3% (active)
20,Cc1ccc(-c2ccc(=O)n(Cc3ccc(F)cc3Cl)n2)cc1,-3.36%
21,Cc1cc(F)ccc1NC(=S)NCCc1ccccc1,6.98%
22,Cc1ccc(C(=O)NNc2ncnc3ccccc23)cc1,76.1% (active)
23,CCOc1ccc(N2C(=O)CC(N(O)c3ccccc3)C2=O)cc1 (stereo not given),100% (active)
24,O=C(CSc1nc2nccnc2c(=O)n1Cc1cccs1)Nc1ccccc1F,18.1%

row,Structure (SMILES),inhibition
1,O=C1CN(C(=O)c2cc(F)cc(F)c2)c2ccccc2N1,-2.51%
2,Cc1n[nH]c(=O)n1-c1ccc(C(C)C)cc1,-1.39%
3,N#Cc1ccc(C2N=C(c3ccccc3)NO2)cc1 (stereo not given),89.5% (active)
4,O=C(O)/C=C\C(=O)Nc1ccc(OCc2ccccc2)cc1,43%
5,O=C1CCN(CCc2ccccc2)CCN1CCOc1ccccc1,7.81%
6,Cc1nccn1CCCNC(=O)CC1C(=O)NCCN1Cc1ccc(Cl)c(F)c1 (stereo not given),-1.1%
7,CN1CCN(CC(=O)Nc2cccc([N+](=O)[O-])c2)CC1,-12.8%
8,COc1ccccc1-c1cnn2c(N3CCOCC3)cc(C)nc12,87.6% (active)
9,Cc1ccc(SCc2c(C(=O)N/N=C/c3cccnc3)nnn2-c2nonc2N)cc1,-5.04%
10,O=C(O)CC/C(=N\NC(=O)c1ccc(F)cc1)c1ccc(Br)cc1,57.9% (active)
11,Cc1ccc(NC(=O)COc2ccc(/C=N\NC(=O)c3cccnc3)cc2)cc1C,11.2%
12,COc1ccc(OC)c(NC(=O)c2cccc(S(=O)(=O)N3CCN(C(C)=O)CC3)c2)c1,1.91%
13,CCOC(=O)c1ccc(NC(=O)Cn2nnc(-c3ccc(C)cc3)n2)cc1,-5.77%
14,Cc1cc(Cl)ccc1OCCCC(=O)NCc1ccncc1,14.6%
15,O=C1CCNCCN1[C@H](CO)Cc1ccccc1,-8.58%
16,CN1CCCC(OC(=O)COc2ccc(Br)cc2)C1 (stereo not given),-12%
17,O=C(COc1ccc(-c2ccccc2)cc1)NN=C1CCCC1,-0.705%
18,CN(CC(=O)Nc1c(Cl)cccc1Cl)C(=O)CNC(=O)C1CCCCC1,8.74%
19,Cc1ccccc1OC/C(O)=C(\C#N)c1nc2ccccc2[nH]1,-10.2%
20,CCOc1ccc(C(=O)Nc2c3c(nn2-c2ccccc2)CS(=O)(=O)C3)cc1,-5.21%
21,Cc1ccc(N2C(=O)CC(NCc3ccc4c(c3)OCO4)C2=O)cc1Cl (stereo not given),110% (active)
22,COc1ccc(CCNC(=S)N2CCN(S(=O)(=O)c3ccc(Cl)cc3)CC2)cc1,-14.7%
23,COC(=O)C1CCN(C(=O)c2cc(=O)[nH]c3ccccc23)CC1,-11.7%
24,COC(=O)c1c(NC(=O)c2ccccc2F)sc2c1C(C(=O)OC)CC2 (stereo not given),-16.3%

row,Structure (SMILES),inhibition
1,CCC(=O)Nc1nnc(S(=O)(=O)N(CC(C)C)c2ccccc2)s1,1.25%
2,COc1ccc(N2CCN(C(=O)CNC(=O)c3ccc(Br)o3)CC2)cc1,-11.6%
3,O=C(N/N=C/c1ccco1)c1ccc(NC(=O)C2CC2)cc1,-2.21%
4,CNS(=O)(=O)c1ccc(NC(=O)Nc2ccc3c(c2)OCO3)cc1,72.9% (active)
5,N/C(=N\OC(=O)N1c2ccccc2Sc2ccccc21)c1ccc(Br)cc1,-3.87%
6,Cc1cc2c(s1)c1cnn(Cc3c(F)cccc3Cl)c(=O)c1n2C,12.5%
7,O=C1CCC(C(=O)N2CCCCO2)CN1Cc1cccc(C(F)(F)F)c1 (stereo not given),29.5%
8,COc1ccc(C)cc1Nc1nc(-c2c(C)[nH]c3ccccc23)cs1,-3.8%
9,Cc1cc(-c2csc(N)n2)c(C)n1Cc1ccccc1,28.2% (active)
10,COc1cccc(NC(=O)c2nn(C34CC5CC(CC(C5)C3)C4)cc2[N+](=O)[O-])c1,28.3%
11,COc1cc(OC)cc(C(=O)N[C@H](C(=O)Nc2nc3ccccc3[nH]2)C(C)C)c1,-3.89%
12,COC(=O)c1sc2ncccc2c1OCc1ccc(Cl)cc1Cl,6.72%
13,Cc1ccc(N2C(=O)C3CC3C2=O)cc1 (stereo not given),25.6%
14,CCN(C(=O)CSc1nnc2ccccn12)C1CCS(=O)(=O)C1 (stereo not given),-8.56%
15,CC(=O)Nc1cccc(NC(=O)c2ccc3c(c2)CCN3S(C)(=O)=O)c1,6.84%
16,COc1ccc(C(=O)NCCNc2ccc([N+](=O)[O-])cn2)cc1,-3.6%
17,CCCOC(=O)C1=C(C)NC2=C(C(=O)C(C(=O)OC)C(C)C2)C1c1ccc(N(C)C)cc1 (stereo not given),16.2%
18,Cc1ccc(NC(=O)c2ccccn2)cc1S(=O)(=O)N1CCOCC1,28%
19,C/C(=N\NC(=O)CC(C)C)c1c(C(F)(F)F)[nH]n(-c2nc3ccccc3s2)c1=O,65.9% (active)
20,COc1ccc(NS(=O)(=O)c2ccc(N3CCN(CCO)CC3)c([N+](=O)[O-])c2)cc1,-10.2%
21,CCCC(=O)Nc1ccc(C(=O)N/N=C/c2ccc[nH]2)cc1,13%
22,O=C(CNC(=O)c1cccs1)N/N=C/c1cccc(Br)c1,-5.46%
23,CCC(C)c1ccc(NC(=S)NCc2ccccn2)cc1 (stereo not given),56.9% (active)
24,COc1cccc(C(=O)c2cc3ccc(O)cc3oc2=O)c1,21.7%

row,Structure (SMILES),inhibition
1,Cc1noc(C)c1-c1ccc2ncnc(NC(C)c3ccco3)c2c1 (stereo not given),30.2%
2,CCOc1ccc(Nc2oc(Cc3ccccc3)nc2C#N)cc1,58.5% (active)
3,Cc1ccc2c(c1)N(CC(=O)NCCCN1CCCCC1)C(=O)c1cccnc1O2,2.73%
4,CCCCCc1ccc(-c2ccc(OCC)cc2)nc1,43.4% (active)
5,CC(C)C(c1nnnn1C1CCCCC1)N1CCN(C(=O)c2ccco2)CC1 (stereo not given),-10.3%
6,Oc1ccc(/C=N/Nc2ccc(C(F)(F)F)cn2)cc1O,108% (active)
7,Cc1cc(C)cc(NC(=O)N2CCCCCCC2)c1,-6.48%
8,COc1ccc(OC)c(Nc2nc(-c3ccc(O)c(O)c3)cs2)c1,7.27%
9,Cc1ccc(S(=O)(=O)N(C)c2nc3ccccc3n3c(C(C)C)nnc23)cc1,13.3%
10,COc1ccc(C(=O)NNC(=S)NC(=O)c2ccccc2)cc1,31.4%
11,O=C(c1ccc(F)cc1)n1c(=S)nc2ccccn21,82.6% (active)
12,C/C(=N\NC(=O)c1ccc(C)cc1)C1C(=O)c2ccccc2C1=O,40.4% (active)
13,O=C(NCCNc1ccccc1[N+](=O)[O-])c1ccccc1F,61.5% (active)
14,Cc1ccc(S(=O)(=O)N(CC(O)CN2C(=O)NC(C)(C)C2=O)c2cccc([N+](=O)[O-])c2)cc1 (stereo not given),-12.9%
15,Cc1cc(N2CCN(c3ccccc3)CC2)nc(N2CCOCC2)n1,-8.49%
16,COCCCNC(=S)NNC(=O)C(O)(c1ccccc1)c1ccccc1,-12.4%
17,OC(CNC1CCCC1)COc1ccc(F)cc1 (stereo not given),-14%
18,O=C(COc1ccc(S(=O)(=O)N2CCOCC2)cc1Cl)N1CCOCC1,-5.97%
19,CN(C)CCCn1c(=O)n(Cc2ccccc2)c(=O)c2c3c(sc21)CCCCC3,-7.1%
20,CCOc1cc(C2C(C(=O)c3ccco3)=C(O)C(=O)N2Cc2ccccc2)ccc1O (stereo not given),-8.41%
21,O=S(=O)(NCCc1csc(-c2ccccc2)n1)c1cccnc1,129% (active)
22,COc1ccc(C(C(=O)NC(C)(C)C)N(Cc2ccc(F)cc2)C(=O)CCC(=O)Nc2cc(C)on2)cc1 (stereo not given),-4.11%
23,CCCc1cc(=O)[nH]c(SCC(=O)Nc2sc3c(c2C#N)CCCC3)n1,-2.72%
